# Reference: PubChem BioAssay AID2049 (The Scripps Research Institute Molecular Screening Center, 2009)
# Calls of active or inactive are those of the source. How the calls were made is not given here.
# System: BCL3
# Experiment: STAT3 activators, late-stage profile, late-stage follow-up, cell-based, STAT1 reporter, BCL3 qPCR, cytotoxicity (AID 2049)
# Conditions: human cell reporter, STAT3/STAT1 activation; BCL3 mRNA qPCR, at 10 µM, stronger effect = higher value
Structure (SMILES),outcome,fold change
COc1cc(NC(=O)c2cc(C3CC3)on2)c(OC)cc1Cl,active; probe,2.07
COc1cc(NC(=O)c2cc(C(C)C)on2)c(OC)cc1Cl,inactive; active,0.42
CCCc1cc(C(=O)Nc2cc(OC)c(Cl)cc2OC)no1,active,1.3
